Data from PubChem BioAssay.
Active and inactive are the calls of the source.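 The calls were made as follows, unless noted: active = fluorescence slope after compound addition differing from the mean of all screened samples at 99.7% confidence, in either direction; inactive = the rest.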

Experiments:
[1] = inhibitors of TNFa-induced NFkB p65 translocation, primary screen, imaging, HUVEC, MLSMR starter and 10KST1 sets (AID 438;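 active = inhibition above 20% together with a positive visual image hit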;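 also: compound added about 3h40 before a 20 min TNFalpha stimulation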;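 as to inhibition: signal is the nuclear over cytoplasmic p65 intensity ratio per well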); details: HUVEC TNFa-induced p65 nuclear translocation; cell count: measured here: nuclei count (cytotoxicity indicator), at 2.08 µM; inhibition: at 2 µM, stronger effect = higher value, 0% TNFa-plus-vehicle, 100% no-TNFa wells
[2] = reduction of polyQ htt aggregates in cells – imaging, exon1htt(103Q)mCFP cells, high-content imaging, primary screen (AID 483;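 active = visual image review flags a hit and inhibition of aggregation exceeds 20%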;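 also: compound exposure lasted 3 days before fixation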;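 as to nuclei count: percent of the per-plate median nuclei count of sample wells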); details: exon1htt(103Q)mCFP cell line, aggregate imaging, at 2 µM; inhibition of aggregation: stronger effect = higher value; nuclei count: measured here: cell count, toxicity
[3] = endothelial E-selectin expression blockers – imaging, HUVEC, immunofluorescence, MLSMR starter and 10KST1 sets, primary screen (AID 487;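 active = visually confirmed hit in the image check and inhibition above 20%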;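 as to inhibition: signal is fraction of cell area covered by stained E-selectin grains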;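 as to nuclei count: 100% = median nuclei count of all wells on the same plate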); details: HUVEC TNFalpha-induced E-selectin immunofluorescence imaging, at 2 µM; inhibition: stronger effect = higher value; nuclei count: measured here: cell number, toxicity
[4] = target: Voltage-gated potassium channel subunit beta-2 (Rattus norvegicus) (UniProt P62483); experiment: inhibitors of rat Kvbeta2 reductase activity – biochemical, NADPH fluorescence, primary screen (AID 622;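 active = fluorescence slope higher than the sample average by over 3 SD, cut at about -0.22 in these data, passing the limit was not always enough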;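 also: slope of raw intensity against log time taken from 70 to 1610 s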); details: recombinant KvBeta, 4-cyanobenzaldehyde reduction, at 10 µM, stronger effect = higher value
Sequence of Voltage-gated potassium channel subunit beta-2 (Rattus norvegicus) (P62483 whole entry, looked up): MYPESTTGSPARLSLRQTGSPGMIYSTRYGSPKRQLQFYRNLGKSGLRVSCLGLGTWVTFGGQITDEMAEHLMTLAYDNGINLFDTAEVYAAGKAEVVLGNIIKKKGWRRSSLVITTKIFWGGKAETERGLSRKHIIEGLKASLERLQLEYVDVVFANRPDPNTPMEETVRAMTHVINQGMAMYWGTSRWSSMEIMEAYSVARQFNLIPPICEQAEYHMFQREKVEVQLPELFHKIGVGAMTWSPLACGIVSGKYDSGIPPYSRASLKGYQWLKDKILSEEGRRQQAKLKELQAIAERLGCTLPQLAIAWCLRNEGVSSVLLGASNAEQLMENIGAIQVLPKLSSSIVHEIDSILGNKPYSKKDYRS

[5] = target: Voltage-gated potassium channel subunit beta-2 (Rattus norvegicus) (UniProt P62483); experiment: enhancers of rat Kvbeta2 NADPH turnover – biochemical, NADPH fluorescence, primary screen (AID 623;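 active = NADPH fluorescence slope more negative than the mean of all samples by about 3 SD, 99.7% confidence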;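 also: fluorescence intensity change per second fitted from 20 to 320 s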); details: Recombinant KvBeta, NADPH fluorescence decrease slope, 10 min; at 10 µM; stronger effect = lower value
[6] = target: Alpha-2C adrenergic receptor (Homo sapiens) (UniProt P18825); experiment: compounds altering alpha2C-coupled GIRK flux – cell-based, HEK293 alpha2C/GIRK1/2, thallium flux, primary screen (AID 624); details: thallium flux BTC fluorescence, at 10 µM, actives lie on both sides;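 also: slope of fluorescence ratio to pre-addition baseline per second over 15 to 24 s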
Sequence of Alpha-2C adrenergic receptor (Homo sapiens) (P18825 whole entry, looked up): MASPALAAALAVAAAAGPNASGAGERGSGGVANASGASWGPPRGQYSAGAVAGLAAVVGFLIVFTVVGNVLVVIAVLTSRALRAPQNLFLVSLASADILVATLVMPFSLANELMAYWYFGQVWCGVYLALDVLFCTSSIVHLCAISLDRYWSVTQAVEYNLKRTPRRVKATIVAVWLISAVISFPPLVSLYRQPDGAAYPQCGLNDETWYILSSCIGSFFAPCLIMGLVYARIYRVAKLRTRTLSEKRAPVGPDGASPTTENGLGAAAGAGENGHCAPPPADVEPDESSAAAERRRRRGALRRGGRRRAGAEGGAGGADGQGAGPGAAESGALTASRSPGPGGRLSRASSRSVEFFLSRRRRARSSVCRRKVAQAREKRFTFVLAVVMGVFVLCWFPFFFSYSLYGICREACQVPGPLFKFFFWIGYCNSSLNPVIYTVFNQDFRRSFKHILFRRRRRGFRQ

[7] = blockers of RIG-like receptor reporter activation – cell-based, Sendai virus stimulus, luciferase, 10K MLSCN set, TLR/RLR signaling modifier project, primary screen (AID 602276;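 active = inhibition at or above 50% at 10 µM; inactive = inhibition below 50%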;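 also: firefly luciferase from ISG56 promoter only with Renilla not read in this screen; 0% = Sendai virus plus DMSO and 100% = medium plus DMSO without virus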); details: HEK293 RL24 IRF3 luciferase reporter, at 10 µM, stronger effect = higher value
[8] = TLR3 IRF3 reporter activation blockers – cell-based, poly I:C stimulus, luciferase, 10K MLSCN set, primary screen (AID 602277;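 active = inhibition of the reporter signal at or above 50%; inactive = inhibition below 50%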); details: HEK293-TLR3 RL24 IRF3 luciferase reporter, at 10 µM, stronger effect = higher value

For `O=C(CSc1nc(N2CCCCC2)nc(N2CCCCC2)n1)Nc1nccs1`, the cell count [1] was 280, the inhibition [1] was -7% (inactive) and the inhibition of aggregation [2] was 5.5% (inactive). The nuclei count [2] was 96.9%, the inhibition [3] was -32.8% (inactive) and the nuclei count [3] was 72.8%. For the same molecule, the fluorescence slope [4] was -0.531 (inactive), the NADPH fluorescence slope [5] was 7.9e-06 (inactive) and the slope [6] was 0.00662 (inactive). The inhibition [7] was 1.6% (inactive) and the inhibition [8] was 52.4% (active).

For `Cc1cc(NC(=O)CSc2nccn2-c2ccc(F)cc2)no1`, the cell count [1] was 433, the inhibition [1] was -0.3% (inactive) and the inhibition of aggregation [2] was -13.1% (inactive). The nuclei count [2] was 111%, the inhibition [3] was -184% (inactive) and the nuclei count [3] was 114%. For the same molecule, the fluorescence slope [4] was -0.6 (inactive), the NADPH fluorescence slope [5] was 9.8e-06 (inactive) and the slope [6] was 0.00665 (inactive). The inhibition [7] was 13.6% (inactive) and the inhibition [8] was 3.73% (inactive).

For `O=C(CSc1nnc(-c2ccncc2)o1)Oc1ccccc1`, the cell count [1] was 662, the inhibition [1] was -2.6% (inactive) and the inhibition of aggregation [2] was -12.9% (inactive). The nuclei count [2] was 109%, the inhibition [3] was -84.7% (inactive) and the nuclei count [3] was 109%. For the same molecule, the fluorescence slope [4] was -0.39 (inactive), the NADPH fluorescence slope [5] was -5.2e-05 (inactive) and the slope [6] was 0.00449 (inactive). For the same molecule, the inhibition [7] was 16.3% (inactive) and the inhibition [8] was 13.7% (inactive).

For `COc1ccccc1CNS(=O)(=O)c1ccc(NC(C)=O)cc1`, the cell count [1] was 601, the inhibition [1] was 8.1% (inactive) and the inhibition of aggregation [2] was -1.3% (inactive). The nuclei count [2] was 110%, the inhibition [3] was -57.3% (inactive) and the nuclei count [3] was 109%. For the same molecule, the fluorescence slope [4] was -0.411 (inactive), the NADPH fluorescence slope [5] was -4.2e-05 (inactive) and the slope [6] was 0.00719 (inactive). For the same molecule, the inhibition [7] was 6.03% (inactive) and the inhibition [8] was 6.94% (inactive).

In the case of `Cn1cccc1Cc1nnc(SCC(=O)Nc2ccc(F)cc2F)n1-c1ccc(F)cc1`, the cell count [1] is reported as 664, the inhibition [1] is reported as -5.5% (inactive) and the inhibition of aggregation [2] is reported as -16.9% (inactive). For the same molecule, the nuclei count [2] was 93.7%, the inhibition [3] was -12.3% (inactive) and the nuclei count [3] was 99.4%. For the same molecule, the fluorescence slope [4] was -0.546 (inactive), the NADPH fluorescence slope [5] was -7.7e-05 (inactive) and the slope [6] was 0.00521 (inactive). The inhibition [7] was 10.4% (inactive) and the inhibition [8] was 32.3% (inactive).

In the case of `Cc1ccccc1-n1c(=O)cc(NCc2ccc3c(c2)OCO3)[nH]c1=O`, the cell count [1] is reported as 447, the inhibition [1] is reported as 1.6% (inactive) and the inhibition of aggregation [2] is reported as 40.2% (active). The nuclei count [2] was 74.9%, the inhibition [3] was -155% (inactive) and the nuclei count [3] was 95.2%. The fluorescence slope [4] was -0.614 (inactive), the NADPH fluorescence slope [5] was 1.9e-05 (inactive) and the slope [6] was 0.00889 (inactive). For the same molecule, the inhibition [7] was 16.5% (inactive) and the inhibition [8] was 19.7% (inactive).

With `Nc1nc(-n2cnnc2)nn1-c1ccccc1` the cell count [1] was 414, the inhibition [1] was 5.5% (inactive) and the inhibition of aggregation [2] was -0.2% (inactive). The nuclei count [2] was 97%, the inhibition [3] was -44% (inactive) and the nuclei count [3] was 118%. The fluorescence slope [4] was -0.366 (inactive), the NADPH fluorescence slope [5] was -3e-05 (inactive) and the slope [6] was 0.0053 (inactive). For the same molecule, the inhibition [7] was 4.93% (inactive) and the inhibition [8] was 4.43% (inactive).

In the case of `Cc1ccc(C)c(NC(=O)c2ccc3c(c2)N(Cc2ccc(F)cc2)C(=O)CS3=O)c1` (stereo not drawn), the cell count [1] is reported as 622, the inhibition [1] is reported as 6.2% (inactive) and the inhibition of aggregation [2] is reported as -0.7% (inactive). For the same molecule, the nuclei count [2] was 105%, the inhibition [3] was 3.5% (inactive) and the nuclei count [3] was 122%. For the same molecule, the fluorescence slope [4] was -0.546 (inactive), the NADPH fluorescence slope [5] was -2.3e-05 (inactive) and the slope [6] was 0.00733 (inactive). For the same molecule, the inhibition [7] was 4.49% (inactive) and the inhibition [8] was 20.4% (inactive).
